Compounds with a hit are over-represented: about 19% of the library has one in this group of screens.
TDP1 cell CPT: growth inhibition of DT40 Tdp1-/-;hTDP1 cells with camptothecin (screen for TDP1 inhibitors); Potency, µM (highest dose often 46.2 µM), actives largely listed as inhibitors; AID 686979; actives 12% (n = 420,000); chicken DT40 Tdp1-/-;hTDP1 cells + 20 nM CPT, ATP luminescence, 48 h; also: nearly all actives have a fitted effect of over 55% in size
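Chicken DT40 Tdp1-/- cells complemented with human TDP1, 400 cells/well, exposed to compounds plus 20 nM camptothecin for at least 48 h at 37 C; viability read as ATP content by CellTiter-Glo luminescence.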
IL1B secr inh: inflammasome signaling inhibition, IL-1 beta readout. actives 4.7% (n = 360,000). AID 743279. THP-1 LPS/ATP IL-1B secretion, AlphaLISA, 16 h; stronger effect = lower value. activity change, % at 57.5 µM; in the data active = activity change below about -50%; inconclusive = mostly about -30% to -49%
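THP-1 cells pretreated 1 hr with compounds (up to 57.5 uM final), then stimulated with LPS (250 ng/mL final) plus ATP (1.25 mM final); secreted IL-1B measured by AlphaLISA after 16 hr, decreased signal indicating inhibition.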
SW480 rereplic: induces DNA re-replication in SW480 colon adenocarcinoma cells | SW480 DNA re-replication, Hoechst DNA content imaging, 48 h | Potency, µM (series often up to 46.1 µM), actives largely listed as activators | actives 1.8% (n = 340,000); also: nearly all actives have a fitted effect of over 55% in size
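Compounds, transferred as 23 nL by pin tool, were incubated with cells for 48 hr; DNA content per nucleus was then quantified by Hoechst staining and fluorescence plate imaging.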
MCF10A rereplic: induces DNA re-replication in MCF 10a normal breast cells. MCF 10A DNA re-replication, Hoechst nuclear intensity, 48 h. Potency, µM (series often up to 46.1 µM), usual class: activators. actives 2.9% (n = 350,000); also: nearly all actives have a fitted effect of over 50% in size
BCR signal inh: blocks chronic active B-cell receptor signaling. Potency, µM (highest dose often 46.1 µM), actives largely listed as inhibitors. actives 0.05% (n = 340,000). ABC-DLBCL IkBa-CBG/CBR reporter, luminescence ratio, 4 h; active = well fitted inhibition curve with a large enough effect in the signal ratio, with a control signal flat, not every such curve was filed as active; inconclusive = small, poorly fitted or top-dose-only effect, or effect the other way, or a change in a side signal; the % refers to the signal ratio
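Compounds up to 46 uM were incubated four hours with TMD8 cells whose green CBG68 luciferase is fused to IkappaBalpha; red CBR luminescence normalised the signal, and concentration-effect curves were fitted to fusion, red and ratio data.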
TDP1 cell noCPT: qHTS for Inhibitors of human tyrosyl-DNA phosphodiesterase 1 (TDP1): qHTS in cells in absence of CPT; DT40 Tdp1-/- hTDP1 cells, no CPT, ATP luminescence, 48 h; Potency, µM (titrated, usually from 46.2 µM), actives largely listed as inhibitors; actives 15% (n = 420,000); also: nearly all actives have a fitted effect of over 55% in size
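Growth kinetics read by CellTiter-Glo luminescence after ≥48 hr at 37 °C. Cells: DT40 Tdp1-/- stably carrying human TDP1, 400 per well, compound exposure in the absence of CPT (DMSO vehicle).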
A number is an active result; - = inactive; ? = inconclusive; . = no result given; [ ] = another dose, or the depositor's remark. Unless noted, calls follow the shape of the dose curve; as a rule, active = well fitted curve in the direction sought with a large enough effect; inconclusive = small, poorly fitted or top-dose-only effect, or another doubt; inactive = no such curve, though single readings can be large; an effect the other way counts as inactive or inconclusive.

SMILES	TDP1 cell CPT	IL1B secr inh	SW480 rereplic	MCF10A rereplic	BCR signal inh	TDP1 cell noCPT
CCc1nc2ccc(C(=O)NCCOc3ccc(OC)cc3)cn2c1N(C)Cc1ccc(N(C)C)cc1	23µM	-	.	.	.	?
O=C(NC[C@@H]1CCCO1)c1cccc2c1C(=O)c1ccc(Cl)cc1S2(=O)=O	-	-54	-	-	-	-
COc1ccc(N(CC(=O)O)S(=O)(=O)c2ccc(C)cc2)cc1Cl	-	-	-	-	?	-
COc1ccccc1N(C)S(=O)(=O)c1ccc(Cl)c(C(=O)Nc2cccc(C)n2)c1	18µM	-	-	-	-	16µM
CCCN1C(C(=O)c2ccccc2)=C(OC(=O)C(C)(C)C)c2ccccc2S1(=O)=O	4.11µM	.	.	.	.	5.17µM
CCc1nnc(NC(=O)Cc2cc(OC)c(OC)c(OC)c2)s1	-	-	-	-	-	-
CC(=O)NC(CC(C)C)C(=O)NC(Cc1ccccc1)C(=O)CCl (configuration not stated)	2.3µM	-98	-	8.2µM	.	2.6µM
CCOC(=O)C1CCN(S(=O)(=O)c2ccc3oc(=O)ccc3c2)CC1	-	?	-	-	-	-
COC(=O)[C@@H]1CCCN1C(=O)c1c(OC)cc(=O)n2c1CCN(Cc1ccc3c(c1)CCO3)CC2	-	.	.	.	.	-
COc1ccccc1-c1nnc2sc(-c3cc4ccccc4o3)nn12	1.2µM	-	2.6µM	2.9µM	-	1µM
CC(C)C(c1nnnn1Cc1ccccc1)N1CCc2ccccc2C1 (configuration not stated)	?	-	-	-	-	16.4µM
CC(C)c1nc(SCc2c(F)cccc2Cl)c2c(=O)n(C)c(=O)n(C)c2n1	?	-	-	-	-	?
C=CCn1c(SCC(=O)c2[nH]c(C)c(C(=O)OCC)c2C)nc2scc(-c3ccc(OC)cc3)c2c1=O	9.2µM	-	?	?	?	14.6µM
O=C(CN1C(=O)/C(=C/c2ccc(F)cc2)SC1=S)NC1C=CS(=O)(=O)C1 (configuration not stated)	?	-	-	-	-	?
OC[C@@H]1CN(CCc2ccccc2)C[C@H](n2cnc3c(NCc4ccc(F)cc4)ncnc32)O1	?	-	.	.	.	?
COc1ccc(-c2sc3cc(OC)c(OC)cc3c2-c2ccc(O)cc2)cc1	?	-54	21µM	?	-	?
C=CCn1c(C)cc(-c2csc(NC(=O)C3=COCCO3)n2)c1C	?	-	-	-	-	?
Cn1c(=O)c(Nc2ccc(Cl)cc2)c2c3c(cccc31)C(=O)c1ccccc1-2	?	-	?	?	?	18µM
CCCCCCCCN1C(=O)[C@H](CC(=O)NCCCC)C[C@@]2(C(=O)OC)CCCCC=C12	16µM	.	.	.	.	12µM
CN(C)CCCN(C(=O)c1ccc(Br)s1)c1nc2cc3c(cc2s1)OCO3	9.2µM	-101	-	-	-	15µM
CN(CCCC(=O)Nc1ccncc1)S(=O)(=O)c1ccc(Cl)cc1	16µM	-	-	-	?	23µM
COc1ccc(C(CNC(=O)c2cc3ccccc3cc2OC)N2CCCC2)cc1 (configuration not stated)	?	-	-	-	?	?
O=C(O)CCn1cc(C2CC(c3ccccc3)=NN2c2ccccc2)c(-c2ccccc2)n1 (configuration not stated)	-	-	23µM	12µM	?	-
CCc1ccc(NC(=O)CSc2nc3c(sc4ccccc43)c(=O)n2CCCOC(C)C)cc1	-	.	.	.	-	20.6µM
Cc1cc2oc(=O)cc(Cn3ncc(Cl)c(Cl)c3=O)c2cc1Cl	3.3µM	-101	2.6µM	7.3µM	?	3.3µM
SMILES	TDP1 cell CPT	IL1B secr inh	SW480 rereplic	MCF10A rereplic	BCR signal inh	TDP1 cell noCPT
Cc1cc(C)c(NC(=O)Cn2c(=O)n(CCc3ccccc3)c(=O)c3ccccc32)c(C)c1	15µM	.	.	.	.	21µM
COc1cc2cc(C(=O)N3CCc4ccccc4C3)[nH]c2cc1OC	-	-	-	-	?	-
Cc1cc(C)n(CCC(=O)N2CCCC(Nc3ccc(F)cc3)C2)n1 (configuration not stated)	-	-	-	-	.	-
Cc1cccc(S(=O)(=O)NC(=O)C2(C)CCN2C(=O)c2cccc(F)c2)c1 (configuration not stated)	-	-	.	.	.	-
COCCCn1cc(CN2CC(N3CCN(Cc4cccc(C)c4)CC3)CS2(=O)=O)nn1 (configuration not stated)	-	-	.	.	.	-
CS(=O)(=O)c1ccc(C(=O)Nc2cc(S(C)(=O)=O)ccc2Cl)cc1	-	-	-	-	-	-
C/C1=C2/[N-]C(C(CC(N)=O)[C@@]2(C)CCC(=O)NCC(C)OP(=O)([O-])O[C@H]2[C@@H](O)[C@@H](n3cnc4cc(C)c(C)cc43)O[C@@H]2CO)[C@]2(C)N=C(/C(C)=C3N=C(/C=C4N=C1C(CCC(N)=O)C\4(C)C)[C@@H](CCC(N)=O)[C@]\3(C)CC(N)=O)[C@@H](CCC(N)=O)[C@]2(C)CC(N)=O.CC(=O)O.[Co] (some centres not stated)	.	.	-	-	.	.
CCOC(=O)[C@]12CCC=C1N(Cc1cccc3ccccc13)C(=O)[C@H](CC(=O)NCCCOC)C2	18.4µM	-	.	.	.	14.6µM
CC1CCc2c(sc(NC(=O)c3cc(-c4ccc(F)cc4)on3)c2C(N)=O)C1 (configuration not stated)	-	.	.	.	.	-
CCCn1c(CN2CCN(C(=O)OCC)CC2)nc2cc(NC(=O)CC)ccc21	3.26µM	-	6.51µM	16.4µM	?	4.61µM
CCNC(=S)NNC(=O)c1cc(-c2ccccc2C)nc2ccccc12	-	-	-	-	-	-
CCN(CC)C(=O)CSc1nc(Cc2ccccc2)nc2ccccc12	?	-	-	-	-	?
CC(=O)N1c2ccc(S(=O)(=O)N3CCC(C(=O)NCCc4ccc(Cl)cc4)CC3)cc2CC1C (configuration not stated)	16µM	-	-	-	-	10µM
CC1(C(=O)NS(=O)(=O)c2cccc(F)c2)CCN1C(=O)CCc1ccccc1 (configuration not stated)	-	-	.	.	.	-
O=C1NC[C@@H](c2ccccc2)OC(=O)[C@@H](Cc2ccc(F)cc2)CC/C=C/C[C@@H]1CC(=O)N(CCO)Cc1ccccc1	16µM	?	-	?	.	15µM
O=S(=O)(c1cccc2nsnc12)N1CCCC1	-	-	-	-	?	-
CC1(C)CCC[C@]2(C)C3CC(=O)O[C@@]3(C)CC[C@H]12 (some centres not stated)	-	.	.	.	.	?
C=C(C)C(=O)Oc1ccc(N2C(=O)[C@@H]3C4C=CC(C4)[C@@H]3C2=O)cc1	?	-99	-	-	?	?
COc1ccc2[nH]c(=O)c(CN(c3ccccc3)S(=O)(=O)c3ccccc3)cc2c1	?	-	?	-	-	21µM
O=C(CNS(=O)(=O)c1c(F)cccc1F)NC1CCCc2ccccc21 (configuration not stated)	-	-	-	-	-	-
COc1ccc(Cl)cc1NC(=O)N1CCN(Cc2cc(=O)n3nc(-c4ccccc4)sc3n2)CC1	-	.	.	.	.	-
Cc1ccn2c(Nc3ccc(F)cc3)c(-c3ccc(C)o3)nc2c1	16µM	.	.	.	.	?
CC(=O)Nc1ccc(-c2ccnc3c2CC(C(=O)NCc2ccc(N4CCN(C)CC4)cc2)O3)cc1 (configuration not stated)	?	-	.	.	.	?

High-throughput results: PubChem, National Center for Advancing Translational Sciences (NCATS)
